# Test results taken from PubChem BioAssay.
# Active and inactive are the calls of the source.
# Legend:
# [1] = test system: Plasmodium falciparum Sir2 (PF13_0152, Sir2A); experiment: Plasmodium falciparum Sir2A binding compounds – biochemical, small-molecule microarray, 635 nm fluorescence, primary screen (AID 1098); conditions: fluorescence 635 nm, higher = more signal;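 also: score merges spot fluorescence intensity with its signal-to-noise ratio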
# [2] = probe aDKK1 binding to arrayed compounds – biochemical, biotinylated probe, 635/667 nm fluorescence, primary screen (AID 1099); conditions: small-molecule microarray, higher = more signal;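 also: score merges 667nm spot fluorescence with signal to noise across triplicate slides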
# [3] = probe aCHRDL2 binding to arrayed compounds – biochemical, biotinylated probe, 635/667 nm fluorescence, primary screen (AID 1100); conditions: small-molecule microarray, higher = more signal
# [4] = change in splice reporter luminescence, either direction, cell-based, HEK293, spliceosome inhibition project, primary screen (AID 1101); conditions: HEK293 splicing luciferase reporter, 24 h, higher = more signal, called active from +8 up or from −8 down;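 also: HEK293 cells carrying a splicing-competent luciferase reporter gene; test concentration not given here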
# [5] = target: Fibroblast growth factor 10 (Homo sapiens) (UniProt O15520); experiment: compounds binding fibroblast growth factor 10 – biochemical, small-molecule microarray, 635 nm fluorescence, primary screen (AID 1102); conditions: FGF10 binding, fluorescence 635 nm, higher = more signal
# Fibroblast growth factor 10 (Homo sapiens), sequence (O15520 whole entry, looked up): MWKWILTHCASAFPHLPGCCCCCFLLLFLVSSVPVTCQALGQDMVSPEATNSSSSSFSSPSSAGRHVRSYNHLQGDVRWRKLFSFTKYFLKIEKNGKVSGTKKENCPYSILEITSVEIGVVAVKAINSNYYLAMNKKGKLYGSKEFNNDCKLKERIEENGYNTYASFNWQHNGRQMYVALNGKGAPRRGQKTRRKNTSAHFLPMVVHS
# [6] = test system: glycogen synthase kinase-3 (GSK3A per assay name; protocol says GSK3B); experiment: compounds binding glycogen synthase kinase-3 – biochemical, small-molecule microarray, 635 nm fluorescence, GSK3A, primary screen (AID 1103); conditions: fluorescence 635 nm, higher = more signal; also: the record names both GSK3A and GSK3B
# [7] = target: Epidermal growth factor receptor (Homo sapiens) (UniProt P00533); experiment: compounds binding epidermal growth factor receptor – biochemical, small-molecule microarray, 635 nm fluorescence, primary screen (AID 1104); conditions: EGFR binding, higher = more signal;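 also: score merges 667 nm emission intensity with spot signal to noise over triplicate slides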
# Epidermal growth factor receptor (Homo sapiens), sequence (P00533 whole entry, looked up): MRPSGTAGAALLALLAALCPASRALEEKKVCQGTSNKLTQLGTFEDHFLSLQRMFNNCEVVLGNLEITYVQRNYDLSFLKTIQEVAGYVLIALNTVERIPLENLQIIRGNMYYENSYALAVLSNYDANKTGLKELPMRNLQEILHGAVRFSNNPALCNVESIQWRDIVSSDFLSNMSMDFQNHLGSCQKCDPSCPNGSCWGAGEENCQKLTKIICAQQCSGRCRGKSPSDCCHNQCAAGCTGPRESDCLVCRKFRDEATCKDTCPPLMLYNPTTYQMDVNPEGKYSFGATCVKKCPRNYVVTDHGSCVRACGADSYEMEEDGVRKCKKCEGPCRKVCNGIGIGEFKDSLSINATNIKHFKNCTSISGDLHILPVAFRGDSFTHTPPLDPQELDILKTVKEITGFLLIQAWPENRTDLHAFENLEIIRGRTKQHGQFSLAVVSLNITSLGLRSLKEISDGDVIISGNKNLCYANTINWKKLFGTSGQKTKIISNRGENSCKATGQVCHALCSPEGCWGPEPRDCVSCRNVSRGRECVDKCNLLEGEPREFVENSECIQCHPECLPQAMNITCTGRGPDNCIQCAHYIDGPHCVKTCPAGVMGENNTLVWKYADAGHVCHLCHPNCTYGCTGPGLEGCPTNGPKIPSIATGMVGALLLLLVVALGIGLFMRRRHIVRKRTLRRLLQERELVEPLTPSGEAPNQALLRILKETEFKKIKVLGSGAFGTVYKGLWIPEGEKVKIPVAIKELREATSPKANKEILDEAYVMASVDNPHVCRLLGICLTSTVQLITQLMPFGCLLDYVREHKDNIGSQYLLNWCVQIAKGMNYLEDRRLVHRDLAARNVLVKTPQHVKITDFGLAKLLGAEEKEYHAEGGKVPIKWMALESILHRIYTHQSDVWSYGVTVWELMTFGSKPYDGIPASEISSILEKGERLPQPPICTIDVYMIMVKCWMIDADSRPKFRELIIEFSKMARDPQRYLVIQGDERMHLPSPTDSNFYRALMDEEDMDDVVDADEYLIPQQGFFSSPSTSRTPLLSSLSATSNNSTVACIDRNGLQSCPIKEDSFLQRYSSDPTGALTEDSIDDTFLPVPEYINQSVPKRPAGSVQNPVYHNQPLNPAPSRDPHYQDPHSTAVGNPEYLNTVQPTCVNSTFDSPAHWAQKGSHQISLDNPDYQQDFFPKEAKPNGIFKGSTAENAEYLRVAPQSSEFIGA
# [8] = target: Follistatin-related protein 3 (Homo sapiens) (UniProt O95633); experiment: compounds binding follistatin-related protein 3 – biochemical, small-molecule microarray, 635 nm fluorescence, primary screen (AID 1105); conditions: FSTL3 binding, higher = more signal;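 also: score merges emission near 667 nm and signal to noise per printed spot across three slides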
# Follistatin-related protein 3 (Homo sapiens), sequence (O95633 whole entry, looked up): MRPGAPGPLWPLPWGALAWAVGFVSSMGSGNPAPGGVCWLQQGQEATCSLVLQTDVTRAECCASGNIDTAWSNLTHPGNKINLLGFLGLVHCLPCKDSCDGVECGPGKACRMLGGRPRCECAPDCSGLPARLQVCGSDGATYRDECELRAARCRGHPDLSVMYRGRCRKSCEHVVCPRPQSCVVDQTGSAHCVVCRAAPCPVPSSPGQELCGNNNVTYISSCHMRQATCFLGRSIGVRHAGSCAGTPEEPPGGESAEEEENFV
# [9] = target: Dickkopf-related protein 1 (Homo sapiens) (UniProt O94907); experiment: small molecules binding DKK1 protein – biochemical, small-molecule microarray, 635 nm fluorescence scan, primary screen (AID 1106); conditions: higher = more signal;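 also: score merges emission near 667 nm with signal to noise over three replicate slides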
# Dickkopf-related protein 1 (Homo sapiens), sequence (O94907 whole entry, looked up): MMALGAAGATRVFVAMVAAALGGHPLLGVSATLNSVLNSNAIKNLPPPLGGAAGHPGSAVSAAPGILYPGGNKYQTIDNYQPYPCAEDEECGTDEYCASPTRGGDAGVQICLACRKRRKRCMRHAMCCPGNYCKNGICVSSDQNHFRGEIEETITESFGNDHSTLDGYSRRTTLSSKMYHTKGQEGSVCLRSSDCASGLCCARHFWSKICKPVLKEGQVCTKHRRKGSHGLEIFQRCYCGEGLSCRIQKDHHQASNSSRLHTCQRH
# [10] = test system: Inhibin beta A chain (activin A); experiment: small molecules binding activin A – biochemical, small-molecule microarray, 635 nm fluorescence scan, primary screen (AID 1107); conditions: INHBA, higher = more signal;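 also: mouse activin A protein probed at 4.33 µg/mL on printed slides; score merges bound-protein fluorescence near 667 nm with spot signal-to-noise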
# [11] = test system: Human papillomavirus type 1a protein E7 (residues 44-93); experiment: small molecules binding HPV E7 44-93 – biochemical, small-molecule microarray, residues 44-93, 635 nm fluorescence, primary screen (AID 1108); conditions: fluorescence 635 nm, higher = more signal;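 also: E7 fragment applied at 1 µg/mL in TBST for 1 h at 4 C; score combines spot fluorescence with its signal to noise ratio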
# [12] = hepatitis C replication reporter changes, two-sided – Huh7 cells, luciferase reporter, HCV replication inhibitor project, primary screen (AID 1109); conditions: Huh7 HCV replicon luciferase reporter, 48 h; higher = more signal;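 also: huh7 hepatoma cells harbouring a luciferase neomycin HCV replicon reporter; luciferase luminescence as measure of HCV replicon replication; test concentration not given here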
# [13] = target: Left-right determination factor 2 (Homo sapiens) (UniProt O00292); experiment: small molecules binding LEFTY2 protein – biochemical, small-molecule microarray, 635 nm fluorescence scan, primary screen (AID 1110); conditions: higher = more signal
# Left-right determination factor 2 (Homo sapiens), sequence (O00292 whole entry, looked up): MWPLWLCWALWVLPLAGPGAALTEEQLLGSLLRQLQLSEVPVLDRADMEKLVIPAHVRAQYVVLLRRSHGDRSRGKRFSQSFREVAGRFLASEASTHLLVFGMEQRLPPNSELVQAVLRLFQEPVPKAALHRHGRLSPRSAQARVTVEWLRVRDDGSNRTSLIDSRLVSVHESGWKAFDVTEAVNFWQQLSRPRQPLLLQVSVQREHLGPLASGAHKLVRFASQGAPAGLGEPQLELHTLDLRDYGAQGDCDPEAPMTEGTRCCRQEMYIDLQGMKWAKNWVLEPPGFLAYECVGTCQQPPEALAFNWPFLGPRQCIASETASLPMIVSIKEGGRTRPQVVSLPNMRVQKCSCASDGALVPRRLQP
# [14] = target: Calmodulin-1 (Homo sapiens) (UniProt P0DP23); experiment: small molecules binding calmodulin-1 with EGTA – biochemical, small-molecule microarray, Cy5-labelled CALM1, profiling panel (AID 1111); conditions: Cy5-CALM1 binding fluorescence, higher = more signal;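 also: labelled calmodulin applied in Tris saline Tween buffer holding calcium plus EGTA and DTT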
# [15] = target: Calmodulin-1 (Homo sapiens) (UniProt P0DP23); experiment: small molecules binding Ca-loaded calmodulin-1 – biochemical, small-molecule microarray, Cy5-labelled CALM1, plus calcium, artefact control for SMM control-protein annotation, profiling panel (AID 1112); conditions: Cy5-CALM1 binding fluorescence, higher = more signal;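 also: score merges spot fluorescence with signal to noise from triplicate slides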
# [16] = probe aWnt5a binding to arrayed compounds – biochemical, biotinylated probe, 635/667 nm fluorescence, primary screen (AID 1113); conditions: small-molecule microarray, higher = more signal;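 also: score merges 667 nm fluorescence intensity with signal-to-noise per printed feature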
# [17] = probe aShh binding to arrayed compounds – biochemical, biotinylated probe, 635/667 nm fluorescence, primary screen (AID 1114); conditions: small-molecule microarray, higher = more signal;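 also: probe is biotin-labelled aShh protein from a stem cell growth factor screen; measures binding of labelled protein to compounds printed on the slide; score merges feature fluorescence at 667 nm with signal-to-noise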
# [18] = probe aNog binding to arrayed compounds – biochemical, biotinylated probe, 635/667 nm fluorescence, primary screen (AID 1115); conditions: small-molecule microarray, higher = more signal;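 also: probe is biotinylated aNog protein used at 0.15 µg/mL for 1 h at 4 C; z-score combines 667 nm fluorescence of each spot with its signal to noise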
# [19] = target: Torsin-1A-interacting protein 1 (Homo sapiens) (UniProt Q5JTV8); experiment: compound microarray binding of lysate hLAP1 – cell lysate, small-molecule microarray, COS7 lysate, 635/667 nm fluorescence, primary screen (AID 1116); conditions: 635 nm fluorescence, higher = more signal
# Torsin-1A-interacting protein 1 (Homo sapiens), sequence (Q5JTV8 whole entry, looked up): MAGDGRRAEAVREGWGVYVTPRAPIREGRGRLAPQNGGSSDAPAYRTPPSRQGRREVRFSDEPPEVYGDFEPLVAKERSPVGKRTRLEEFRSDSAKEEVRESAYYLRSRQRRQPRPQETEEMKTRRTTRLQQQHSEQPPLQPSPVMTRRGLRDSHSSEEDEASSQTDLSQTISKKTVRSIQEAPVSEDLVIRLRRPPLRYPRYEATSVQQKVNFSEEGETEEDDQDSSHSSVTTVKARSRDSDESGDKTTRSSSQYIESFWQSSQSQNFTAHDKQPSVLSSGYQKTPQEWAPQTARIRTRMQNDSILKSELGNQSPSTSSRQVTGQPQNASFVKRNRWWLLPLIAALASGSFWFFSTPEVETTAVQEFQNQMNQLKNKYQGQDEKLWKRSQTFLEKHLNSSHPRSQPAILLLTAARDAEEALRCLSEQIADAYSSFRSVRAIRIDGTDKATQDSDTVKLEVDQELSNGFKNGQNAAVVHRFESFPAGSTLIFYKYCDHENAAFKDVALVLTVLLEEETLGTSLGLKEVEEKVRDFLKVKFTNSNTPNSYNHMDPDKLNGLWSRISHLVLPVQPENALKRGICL
# [20] = target: Alpha-bungarotoxin (Bungarus multicinctus) (UniProt P60615); experiment: compounds binding labelled alpha-BTX control protein – biochemical, small-molecule microarray, Alexa647 label, 635/667 nm fluorescence, artefact control for SMM control protein annotation, profiling panel (AID 1117); conditions: alpha-BTX-A647 binding fluorescence, higher = more signal
# Alpha-bungarotoxin (Bungarus multicinctus), sequence (P60615 whole entry, looked up): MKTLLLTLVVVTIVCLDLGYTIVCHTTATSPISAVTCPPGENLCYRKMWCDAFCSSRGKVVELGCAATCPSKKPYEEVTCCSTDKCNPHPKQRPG
Compound,composite z-score [1],composite z-score [2],composite z-score [3],z-score [4],composite z-score [5],composite z-score [6],composite z-score [7],composite z-score [8],composite z-score [9],composite z-score [10],composite z-score [11],z-score [12],composite z-score [13],composite z-score [14],composite z-score [15],composite z-score [16],composite z-score [17],composite z-score [18],composite z-score [19],composite z-score [20]
COC(=O)[C@@]1(Cc2ccccc2)[C@H]2c3cc(C(=O)N4CCCC4)n(Cc4nc5ccccc5[nH]4)c3C[C@H]2CN1C(=O)c1ccccc1,0.844,1.1,1.36,-1.52 (inactive),0.0471,1.19,-0.361,1.09,-0.137,0.831,1.43,-1.89,-0.0838,2.55,1.53,0.0003,-0.2,2.15,2.53,0.442
CCOC(=O)C[C@H]1[C@H](OC(=O)c2ccc(C(=O)c3ccccc3)cc2)[C@@H](NC(=O)c2ccc(-c3ccccc3)cc2)c2cc(OCCCO)ccc2N1C(=O)c1ccccc1,0.82,-0.222,-0.387,0.475 (inactive),0.994,0.477,0.515,0.723,0.321,-0.144,1.3,-1.1,0.342,0.228,-0.119,0.193,-0.0709,-0.632,0.191,0.706
CC(=O)n1cc(C(O)C2C=CC3C(=O)N(C)C(=O)C3N2Nc2ccccc2)c2ccccc21 (stereo not given),0.511,0.906,1.18,1.45 (inactive),1.17,0.292,1.27,1.4,1.02,1.79,1.35,-0.581,0.532,0.202,-0.53,0.105,0.494,0.578,1.36,1.18
O=C1OCCC/C=C\[C@H]2OC34C=CCN(Cn5nnc6ccccc65)C(=O)[C@H]3N(CCCCCCO)C(=O)[C@@H]4C12 (stereo not given in full),1.53,-0.234,0.489,-1.57 (inactive),-1.41,-0.662,-0.636,-0.321,-0.774,1.12,-0.311,-0.625,-1.17,-0.824,-0.317,-0.18,-0.0035,0.599,-0.401,-0.716
O=C(NCc1ccccc1)[C@@H]1c2ccccc2C(=O)N(CC23CC4CC(CC(C4)C2)C3)[C@H]1c1ccc(CO)cc1,1.6,-0.654,-0.524,0.152 (inactive),0.971,1.31,0.603,1.43,0.593,0.147,1.36,-1.96,0.567,0.237,-0.831,-0.0957,-0.0337,-0.584,0.575,0.645
O=C1NC(=O)C2C1C=CC(C(O)C(c1ccccc1)c1ccccc1)N2Nc1ccc(Cl)cc1Cl (stereo not given),0.496,0.824,1.11,1.44 (inactive),0.554,0.0932,-0.261,0.908,-0.737,0.974,1.36,-1.75,-0.5,1.81,0.625,0.065,0.234,1.41,0.343,0.503
COCCOC(=O)N1C(=O)[C@@]2(c3cc(C#Cc4ccc(OC)cc4)ccc31)[C@H](C(=O)N1CCCCCCC1)[C@H]1C(=O)O[C@H](c3ccccc3)[C@H](c3ccccc3)N1[C@@H]2c1ccc(OCCO)cc1,1.37,2.34,1.45,-0.16 (inactive),1.7,1.33,1.13,1.45,1.76,1.58,0.114,-1.7,1.47,1.88,1.2,0.543,2.15,2.9,2.98,1.14
[N-]=[N+]=Nc1ccccc1C[C@]1(C(N)=O)N=C(c2ccc(OCCCO)cc2)O[C@H]1c1ccccc1,1.13,0.0609,0.875,0.297 (inactive),0.181,0.532,-1.44,-0.255,-0.748,0.511,1.43,-0.947,-0.932,1.59,0.0189,-0.0721,0.0723,-0.235,2.05,1.03
COc1ccc(C(O)C2C=CC3C(=O)N(C)C(=O)C3N2N2CCCCC2)c2ccccc12 (stereo not given),1.17,0.65,0.947,1.28 (inactive),0.956,1.29,0.344,1.24,-0.312,0.91,1.43,-0.534,-0.129,1.26,0.639,0.131,0.476,-0.0646,0.826,1.34
CC(C)C[C@@H]1NC(=O)[C@H]2C[C@@H](C(=O)NCCCCCCN)[C@@H](c3ccc(O)cc3)N2C1=O,1.59,1.06,0.808,0.823 (inactive),0.23,0.247,0.106,0.69,0.731,1.23,0.302,0.742,0.057,0.143,0.307,0.055,-0.214,0.103,1.13,0.585
